Test results as given in PubChem BioAssay (NCATS).
Inconclusive results are not listed. Calls of active or inactive are those of the source. The call rests on the fitted dose curve; in most records, active means well fitted curve in the direction sought with a large enough effect; inconclusive means small, poorly fitted or top-dose-only effect, or another doubt; inactive means no such curve, though single readings can be large; an effect the other way counts as inactive or inconclusive.

assay: Cell Viability - HUV-EC-C (AID 542); settings: HUV-EC-C endothelial cell viability, qHTS; series mostly up to 92.2 µM; activity change, negative = cytotoxicity: at the top concentration; further: on the % scale 0 is the no-effect control and ±100 the full control effect; nearly all actives have a fitted effect of over 35% in size
Outline: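 HUV-EC-C normal human vascular endothelial cells, 1000 cells/well, pre-incubated 5 hr at 37 °C, then exposed to compounds for 40 hr at 37 °C in complete medium. Viability measured as intracellular ATP by CellTiter-Glo luminescence; AC50 from Hill fits.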

SMILES	activity change, negative = cytotoxicity
CC(=O)Nc1ccc(O)cc1	-8.38% (inactive)
Cc1ccc(C)c(OCCCC(C)(C)C(=O)O)c1	-7.23% (inactive)
c1ccc2[nH]c(-c3cscn3)nc2c1	-16.6% (inactive)
CCCc1cc(=O)[nH]c(=S)[nH]1	0.594% (inactive)
Nc1ccc(S(N)(=O)=O)cc1	3.25% (inactive)
CCc1nc(N)nc(N)c1-c1ccc(Cl)cc1	-15.8% (inactive)
NS(=O)(=O)c1cc(C(=O)O)c(NCc2ccco2)cc1Cl	-11% (inactive)
COc1c2occc2cc2ccc(=O)oc12	6.54% (inactive)

assay: Cell Viability - H-4-II-E (AID 543); settings: H-4-II-E rat hepatoma viability; series mostly up to 92.2 µM; activity change, negative = cytotoxic: at the top concentration; further: nearly all actives have a fitted effect of over 35% in size; further: potency means the concentration at half of the fitted maximal effect; on activity change, negative = cytotoxic: on the % scale 0 is the no-effect control and ±100 the full control effect
Outline: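 Rat hepatoma H-4-II-E cells (1500/well) were plated, incubated 5 hr at 37 °C, then exposed to compounds for 40 hr at 37 °C. Cellular ATP was read by CellTiter-Glo luminescence; AC50 came from Hill-equation fits of concentration-response data.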

SMILES	activity change, negative = cytotoxic	Potency
CC(=O)Nc1ccc(O)cc1	-22.5% (inactive)	
Cc1ccc(C)c(OCCCC(C)(C)C(=O)O)c1	-3.77% (inactive)	
c1ccc2[nH]c(-c3cscn3)nc2c1	-28.3% (inactive)	
CCCc1cc(=O)[nH]c(=S)[nH]1	-12.9% (inactive)	
Nc1ccc(S(N)(=O)=O)cc1	-1.29% (inactive)	
CCc1nc(N)nc(N)c1-c1ccc(Cl)cc1		158 nM (active)
COc1c2occc2cc2ccc(=O)oc12	-20.3% (inactive)	

assay: Cell Viability - SH-SY5Y (AID 544); settings: SH-SY5Y neuroblastoma cell viability; series mostly up to 92.2 µM; viability change, negative = cytotoxic: at the top concentration;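 further: 0% = DMSO alone and -100% = 100 µM tamoxifen; nearly all actives have a fitted effect of over 55% in size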
Outline: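 Human neuroblastoma SH-SY5Y cells (1500/well) in complete medium were exposed to compounds for 40 hr at 37 °C; intracellular ATP was then quantified by CellTiter-Glo luminescence after 20 min at room temperature. AC50 came from Hill-equation concentration-response fits.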

SMILES	viability change, negative = cytotoxic
CC(=O)Nc1ccc(O)cc1	-9.97% (inactive)
Cc1ccc(C)c(OCCCC(C)(C)C(=O)O)c1	-5.41% (inactive)
c1ccc2[nH]c(-c3cscn3)nc2c1	-29.8% (inactive)
Nc1ccc(S(N)(=O)=O)cc1	-10.3% (inactive)
CCc1nc(N)nc(N)c1-c1ccc(Cl)cc1	-21% (inactive)
NS(=O)(=O)c1cc(C(=O)O)c(NCc2ccco2)cc1Cl	-21.5% (inactive)
COc1c2occc2cc2ccc(=O)oc12	-2.55% (inactive)

assay: Cell Viability - Renal Proximal Tubule (AID 545); settings: renal proximal tubule cells viability, primary cells of rat origin; series mostly up to 91.7 µM; activity change, negative = cytotoxicity: at the top concentration;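 further: 0% = DMSO only and -100% = 100 µM tamoxifen; nearly all actives have a fitted effect of over 40% in size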
Outline: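 Rat renal proximal tubule primary cells, 1000/well, exposed to compounds for 40 hr at 37 °C in complete medium; cellular ATP read by CellTiter-Glo luminescence. AC50 from concentration-response fitted with standard Hill equation.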

SMILES	activity change, negative = cytotoxicity
CC(=O)Nc1ccc(O)cc1	-13.7% (inactive)
Cc1ccc(C)c(OCCCC(C)(C)C(=O)O)c1	-7.53% (inactive)
c1ccc2[nH]c(-c3cscn3)nc2c1	-25.7% (inactive)
CCCc1cc(=O)[nH]c(=S)[nH]1	-1.05% (inactive)
Nc1ccc(S(N)(=O)=O)cc1	-10.1% (inactive)
CCc1nc(N)nc(N)c1-c1ccc(Cl)cc1	-18.8% (inactive)
NS(=O)(=O)c1cc(C(=O)O)c(NCc2ccco2)cc1Cl	-3.5% (inactive)
COc1c2occc2cc2ccc(=O)oc12	-23.8% (inactive)

assay: Cell Viability - Mesenchymal (AID 546); settings: mesenchymal cells viability, qHTS; series mostly up to 91.7 µM; activity change, negative = cytotoxicity: at the top concentration;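 further: cells exposed to compound for 40 hours before reading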; further: potency means the concentration at half of the fitted maximal effect;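 on activity change, negative = cytotoxicity: 0% = DMSO only and -100% = 100 µM tamoxifen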
Outline: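 Human kidney mesenchymal cells from normal renal glomeruli, 1000 cells/well, rested 5 hr at 37 °C, then treated 40 hr at 37 °C in complete medium. Cellular ATP read by CellTiter-Glo luminescence; AC50 from Hill-equation fits.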

SMILES	activity change, negative = cytotoxicity	Potency
CC(=O)Nc1ccc(O)cc1	10.8% (inactive)	
Cc1ccc(C)c(OCCCC(C)(C)C(=O)O)c1	5.02% (inactive)	
c1ccc2[nH]c(-c3cscn3)nc2c1	-18.4% (inactive)	
CCCc1cc(=O)[nH]c(=S)[nH]1	-3.65% (inactive)	
Nc1ccc(S(N)(=O)=O)cc1	0.456% (inactive)	
CCc1nc(N)nc(N)c1-c1ccc(Cl)cc1		2 µM (active)
NS(=O)(=O)c1cc(C(=O)O)c(NCc2ccco2)cc1Cl	-4.51% (inactive)	
COc1c2occc2cc2ccc(=O)oc12	-12.1% (inactive)	
